Screens (PubChem BioAssay)
BaF3 tox: reduces parental Ba/F3 cell viability, JAK2V617F counter-screen; inhibition, % at 5.6 µM; hit rate 1.1% among 220,000; CellTiter-Glo ATP luminescence;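 active = inhibition above a per-campaign cutoff, the mean inhibition of all tested compounds plus 3 SD, cut at about 27% in these data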
IEC-6 cytotox: IEC-6 cytotoxicity, counter-screen for KLF5 inhibitors; luminescence viability; inhibition, % at 5 µM; hit rate 0.78% among 290,000; AID 1825
Ba/F3 V617F tox: loss of viability in JAK2V617F-driven Ba/F3 cells | hit rate 1.1% among 220,000 | AID 1446 | Ba/F3 EpoR-JAK2V617F viability, ATP luminescence | inhibition, % at 5.6 µM;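 active = inhibition above the campaign mean plus 3 SD over all tested compounds, cut at about 24% in these data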;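 note: cytokine-independent growth of Ba/F3 cells driven by EpoR plus mutant JAK2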
KLF5 inh: kruppel-like factor 5 inhibition; DLD-1 KLF5 promoter-luciferase reporter, luminescence; hit rate 0.23% among 290,000; inhibition, % at 5 µM; AID 1700;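 active = inhibition above a per-plate limit of that plate's mean compound inhibition plus 3 SD, cut at about 60% in these data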;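 note: higher means less KLF5 promoter-driven luciferase light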
aSyn 5UTR inh: 5' untranslated region of α-synuclein, MLPCN primary screen. alpha-synuclein 5'UTR reporter, inhibitor activity. hit rate 0.82% among 300,000. inhibition, % (tested at 7.5 µM); in the data active = inhibition above about 60%;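 note: H4 neuroglioblastoma cells stably carrying SNCA 5'UTR luciferase fusion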
APP 5UTR inh: APP translation inhibition | SH-SY5Y APP 5'UTR-luciferase reporter, luminescence | inhibition, % at 2 µM | hit rate 0.82% among 190,000;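 active = inhibition above a set limit, derived from the sample mean plus 3 SD, cut at about 45% in these data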
IEC-6 tox confirm: confirmation of cytotoxic compounds in rat IEC-6 intestinal epithelial cells. shares compounds with IEC-6 cytotox. IEC-6 rat intestinal epithelial viability, luminescence. inhibition, % at 5 µM. hit rate 63% among 1,900
Large screens that a line does not name were inactive (follow-up assays come after a bar, where shown). Rows were chosen to be rich in hits. Some 2.1% of all compounds tested hit in one or more screens of this group. Cut-off read from the data, not from the text of the source, unless noted: active = inhibition above about 22%; inactive = the rest.

O=C(Cn1c(=O)oc2ccccc21)Nc1n[nH]c(=S)s1	none (no result: APP 5UTR inh)
CCc1cccc(C)c1NC(=S)N(CCCN1CCOCC1)Cc1cccnc1	none
COc1cc2c3c(c1)C(C)=CC(C)(C)N3C(=O)C2=O	IEC-6 cytotox 87 | IEC-6 tox confirm 44
OC(CNCCc1ccccc1)COc1ccc(OCC(O)CNCCc2ccccc2)cc1 (configuration not stated)	IEC-6 cytotox 26.0, aSyn 5UTR inh 107.5 (no result: APP 5UTR inh) | IEC-6 tox confirm 42.1
O=c1[nH]c(NCc2ccco2)nnc1Cc1ccccc1Cl	IEC-6 cytotox 22 | IEC-6 tox confirm inactive
COC(=O)/C=C/c1ccc2c(c1)OCO2	none
CC(C)OC(=O)c1ccc2nc3ccccc3nc2c1	IEC-6 cytotox 24.2 (no result: BaF3 tox, Ba/F3 V617F tox, APP 5UTR inh) | IEC-6 tox confirm inactive
COc1ccc(OC)c(S(=O)(=O)N2CCC(C(=O)NCc3ccccn3)CC2)c1	none (no result: BaF3 tox, Ba/F3 V617F tox, APP 5UTR inh)
COc1cc(OC)cc(C(=O)N/N=C(\C)CC(=O)Nc2ccccn2)c1	IEC-6 cytotox 74 (no result: BaF3 tox, Ba/F3 V617F tox, APP 5UTR inh) | IEC-6 tox confirm inactive
COC(=O)c1c(NC(=O)C(=O)N2CCCC2)sc2c1CC(C)(C)OC2	none (no result: BaF3 tox, Ba/F3 V617F tox, APP 5UTR inh)
Cc1cccnc1Nc1nc(-c2ccccn2)cs1	BaF3 tox 77, IEC-6 cytotox 84, Ba/F3 V617F tox 89, APP 5UTR inh 93 | IEC-6 tox confirm 88
Cc1cccc(C(=O)NC(C(=O)Nc2nc(-c3ccccn3)cs2)C(C)C)c1 (configuration not stated)	IEC-6 cytotox 49, aSyn 5UTR inh 81 | IEC-6 tox confirm 42
CCOc1cc(CNc2ccc3c(c2)OCCO3)cc(Br)c1OC	BaF3 tox 73, IEC-6 cytotox 82, Ba/F3 V617F tox 72, aSyn 5UTR inh 95, APP 5UTR inh 94 | IEC-6 tox confirm 61
COc1cccc(CN(C)C(=O)c2ccc(Oc3ccccc3)cc2)c1OC	none (no result: BaF3 tox, Ba/F3 V617F tox, APP 5UTR inh)
CC(=O)Nc1ccccc1NC(=O)C/C(C)=N/NC(=O)C(=O)N1CCCCC1	none (no result: BaF3 tox, Ba/F3 V617F tox, APP 5UTR inh)
Cc1cc(C)c(C#N)c(N2CCN(c3ccc(F)cc3)CC2)n1	none (no result: BaF3 tox, Ba/F3 V617F tox, APP 5UTR inh)
COCCNC(=S)N/N=C(\C)c1ccccc1O	IEC-6 cytotox 85, APP 5UTR inh 79 | IEC-6 tox confirm inactive
COC(=O)c1ccc(Nc2cc(C)nc3ccc(C)cc23)cc1	IEC-6 cytotox 26.1 (no result: APP 5UTR inh) | IEC-6 tox confirm 27.0
CC(=O)Nc1nc(-c2ccc3c(c2)CCN3C(=O)C2CC2)c(C)s1	IEC-6 cytotox 49 (no result: BaF3 tox, Ba/F3 V617F tox, APP 5UTR inh) | IEC-6 tox confirm inactive
O=C(NCCOc1ccccc1F)c1cc([N+](=O)[O-])ccc1N1CCOCC1	IEC-6 cytotox 48.8 (no result: BaF3 tox, Ba/F3 V617F tox, APP 5UTR inh) | IEC-6 tox confirm 41.3
Cc1cccc(OCCC(=O)NCC(=O)Nc2cccc(C)c2C)c1	none
COc1ccc(Cc2nc(-c3ccc(NC(=O)c4cccnc4)cc3)no2)cc1	IEC-6 cytotox 31, aSyn 5UTR inh 75, APP 5UTR inh 58 | IEC-6 tox confirm 90
Cc1scc(C(=O)N/N=C/c2ccco2)c1C	none
CCn1cc2nc(SCC(=O)Nc3ccc(OC)cc3OC)n(Cc3ccc(OC)cc3)c(=O)c2n1	IEC-6 cytotox 62 (no result: BaF3 tox, Ba/F3 V617F tox, APP 5UTR inh) | IEC-6 tox confirm 42
Cn1c(-c2ccccc2)cnc1SCC(=O)N1CCCc2ccccc21	none
Cc1cc(/C=N/n2cnnc2)c(C)n1-c1ccc(Cl)cc1	none
COc1ccc(N2CC(C(=O)Nc3cc(C)ccn3)CC2=O)cc1 (configuration not stated)	none (no result: APP 5UTR inh)
CCOc1ccc(Cl)cc1S(=O)(=O)N1CCC(C(=O)NCc2ccco2)CC1	none (no result: BaF3 tox, Ba/F3 V617F tox, APP 5UTR inh)
CN1C2CCC1/C(=C\c1ccccc1F)C(=O)/C2=C/c1ccccc1F	IEC-6 cytotox 32.8 | IEC-6 tox confirm inactive
CC(=O)c1ccc(N/N=C(/C(N)=O)C2=NC(C)(C)Cc3ccccc32)cc1	IEC-6 cytotox 39.7, aSyn 5UTR inh inconclusive | IEC-6 tox confirm 32.6
CCC(=O)NC(c1ccc(Cl)cc1Cl)c1ccc2cccnc2c1O (configuration not stated)	IEC-6 cytotox 26.3, KLF5 inh 85.9, aSyn 5UTR inh 75.3 (no result: BaF3 tox, Ba/F3 V617F tox, APP 5UTR inh) | IEC-6 tox confirm 70.5
CCCCNC(=O)COC(=O)CNC(=O)c1cc(Cl)cc([N+](=O)[O-])c1	none
CS(=O)(=O)Nc1cccc2cccnc12	none (no result: aSyn 5UTR inh)
CCCC(=O)Nc1ccc2c(c1)nc(CN1CCN(C(=O)OCC)CC1)n2CC	IEC-6 cytotox 31.1 (no result: BaF3 tox, Ba/F3 V617F tox, APP 5UTR inh) | IEC-6 tox confirm inactive
